Data: PubChem BioAssay AID1456 (Vanderbilt High Throughput Screening Facility, 2008)
In all, about 190,000 compounds went through this assay and about 4,100 (2.2%) were called active.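 Rule for the calls: active = thallium flux slope and its plate-corrected score both differing from the plate sample mean at a set confidence after two filtering rounds, in either direction; inactive = the rest.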 The entries come from a sample that favours actives as a whole.

Target: Solute carrier family 12 member 5 (Homo sapiens) (UniProt Q9H2X9)
Sequence (Q9H2X9 whole entry, looked up): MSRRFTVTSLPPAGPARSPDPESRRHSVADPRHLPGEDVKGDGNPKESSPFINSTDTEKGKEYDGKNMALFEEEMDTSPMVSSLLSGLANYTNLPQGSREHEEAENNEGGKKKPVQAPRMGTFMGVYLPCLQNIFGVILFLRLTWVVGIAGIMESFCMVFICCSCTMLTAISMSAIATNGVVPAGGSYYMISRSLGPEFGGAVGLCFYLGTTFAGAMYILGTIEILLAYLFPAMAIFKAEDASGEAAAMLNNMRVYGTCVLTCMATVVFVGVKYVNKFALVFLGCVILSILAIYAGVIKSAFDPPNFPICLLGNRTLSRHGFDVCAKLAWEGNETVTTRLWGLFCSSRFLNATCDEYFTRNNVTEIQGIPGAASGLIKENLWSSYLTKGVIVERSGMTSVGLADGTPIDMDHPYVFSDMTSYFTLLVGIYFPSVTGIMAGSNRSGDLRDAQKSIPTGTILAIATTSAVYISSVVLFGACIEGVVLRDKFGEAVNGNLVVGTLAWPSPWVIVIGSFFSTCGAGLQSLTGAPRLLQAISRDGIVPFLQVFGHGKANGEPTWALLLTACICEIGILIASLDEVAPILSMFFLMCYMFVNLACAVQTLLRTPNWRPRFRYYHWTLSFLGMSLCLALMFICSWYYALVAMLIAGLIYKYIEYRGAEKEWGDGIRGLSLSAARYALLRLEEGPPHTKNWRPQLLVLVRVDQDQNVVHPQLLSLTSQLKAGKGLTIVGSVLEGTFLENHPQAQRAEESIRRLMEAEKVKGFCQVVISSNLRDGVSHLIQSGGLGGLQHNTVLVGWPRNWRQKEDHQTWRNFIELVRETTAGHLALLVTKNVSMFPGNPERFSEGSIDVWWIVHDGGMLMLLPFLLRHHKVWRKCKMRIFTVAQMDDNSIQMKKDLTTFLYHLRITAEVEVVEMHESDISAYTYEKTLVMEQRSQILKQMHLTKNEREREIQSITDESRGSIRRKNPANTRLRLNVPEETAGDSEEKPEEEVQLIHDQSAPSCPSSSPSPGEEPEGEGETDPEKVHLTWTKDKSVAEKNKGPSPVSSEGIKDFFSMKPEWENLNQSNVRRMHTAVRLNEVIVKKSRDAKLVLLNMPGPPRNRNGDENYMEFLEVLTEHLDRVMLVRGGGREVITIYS
Experiment: modulation of human KCC2 ion transport – cell-based, HEK293 KCC2, FluoZin-2 fluorescence, MLSMR, primary screen (AID 1456);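 note: slope of fluorescence scaled to starting intensity during 10 to 20 s after thallium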
Conditions: KCC2 cells, thallium flux FluoZin-2 fluorescence; at 10 µM

B-score of Tl+ flux slope (higher = more flux/activation; lower = inhibition), active:
O=C(NC(Nc1nc2ccc([N+](=O)[O-])cc2s1)(C(F)(F)F)C(F)(F)F)c1ccccc1 18.8
COc1ccc(-c2nc(CS(=O)CC(=O)N3CCc4ccccc4C3)c(C)o2)cc1 (stereo not drawn) -6.3
CC(=O)NC(=S)NNC(=O)c1ccc(Br)cc1 5.47
CCO[C@H]1OC(C(=O)NCc2ccccc2)=C[C@@H](c2coc3ccccc3c2=O)[C@@H]1CCCO -2.75
Cc1ccccc1NC(=S)NNC(=O)c1cccc(Br)c1 11.3
Cc1oc(C(N)=O)cc1COc1ccc(C(N)=O)cc1 2.17
CCC1(C)Cc2c(sc3[nH]c(=S)n(Cc4ccccc4)c(=O)c23)CO1 (stereo not drawn) 35.8
N#Cc1ccc(C(=O)Nc2nc(-c3cccs3)c(C(=O)C(F)(F)F)s2)cc1 -2.57
O=C1/C(=C\c2ccsc2)NC(=S)N1c1ccccc1 11.5
O=C(COC(=O)c1cc([N+](=O)[O-])ccc1NCc1ccccc1)NC1CCCCC1 -3.78
CCOc1ccccc1C1CC(c2ccc(Cl)cc2)Nc2nc(N)nn21 (stereo not drawn) -3.62
CCn1c(SCc2ccccc2)nc2c(c1=O)SCC2 -2.99
Cc1cccc(NC(=O)NC(=S)NC(=O)c2ccccc2)c1 16.4
CC[C@@H](C)[C@@H](C(=O)N1CCN(C(=O)OC(C)(C)C)CC1)n1cc(CCC(=O)O)nn1 3.74
COC(=O)c1sccc1NC(=O)c1cc(OC)c(OC)c(OC)c1 -5.91
Clc1cccc(CN2COc3c(cc(Cl)c4cccnc34)C2)c1 4.19
Cc1nnc(SC(C(=O)Nc2cc(Cl)cc(Cl)c2)c2ccccc2)[nH]c1=O (stereo not drawn) -4.12
CCc1ccc(Nc2nnc(SCC(=O)c3ccc4c(c3)NC(=O)CO4)s2)cc1 -5.32
CCOC(=O)c1c(NC(=S)NC)sc2c1CCCC2 118

B-score of Tl+ flux slope (higher = more flux/activation; lower = inhibition), inactive:
[O-][N+]12CCCCC1CCCC2CO (stereo not drawn) -0.0478
CC1CCCN(S(=O)(=O)c2ccc(C(=O)Nc3nnc(-c4ccncc4)o3)cc2)C1 (stereo not drawn) -0.0172
CCOC(=O)c1cn[nH]c1NC(=S)Nc1ccccc1 0.559
O=S(=O)(c1ccccc1)N1CN(Cc2ccc(F)cc2)c2nc3ccccc3nc21 -1.17
Fc1ccc(NC(=S)N2CCc3[nH]c4ccccc4c3C2)cc1 -0.241
O=S(=O)(c1cccc(-c2nnc3n2CCCCC3)c1)N1CCOCC1 -1.09
Fc1cc(F)c2nc(N3CCOCC3)sc2c1 -0.123
CC(C)Cc1ccc(C(C)C(=N)N)cc1 (stereo not drawn) 0.737
COC(=O)CNc1nc(Cl)nc(N2CCC(C)CC2)n1 0.436
C/C(=N/NC(=O)CN1CCN(S(=O)(=O)c2ccc(Br)cc2)CC1)c1ccncc1 0.498
O=C(CCl)N(Cc1cccc([N+](=O)[O-])c1)c1cccc(Cl)c1 -0.452
NNC(=O)c1ccc(COCC(F)(F)C(F)F)cc1 0.0302
CC1CCCCN1S(=O)(=O)c1ccc(S(=O)(=O)N(CC(=O)Nc2ccccc2)Cc2cccs2)cc1 (stereo not drawn) 0.0298
Cn1nc(C(F)(F)F)c(-c2ccc(F)cc2)c1NC(=O)CSCC(=O)O 0.439
Cc1ccccc1Nc1c(-c2ccccc2)nc2ncccn12 -0.0089
CCC(C)(C)NC(=O)C(c1ccc(O)cc1)N(C(=O)Cn1nnc2ccccc21)c1ccc(NC(C)=O)cc1 (stereo not drawn) 1.51
COc1ccc(/C=C(/CC(=O)Nc2ccc(C)cc2)c2nc3ccccc3s2)cc1 -0.666
Cc1nnc(C)c2c(C)n(N)c(C)c12 0.198
Cn1cnc([N+](=O)[O-])c1Sc1n[nH]c(N)n1 0.197
CN(C)S(=O)(=O)c1cccc(C(=O)Nc2cccnc2)c1 0.857
C=CCNC(=S)NNC(=O)c1ccc(Br)o1 0.645
CCCCN1Cc2c(nc3cc(-c4ccccc4)[nH]n3c2=O)C1=O -0.758
Cn1c(=O)c2c(ncn2CCc2ccccc2)n(C)c1=O -0.25
Cc1ccc(C(=O)NNc2ncnc3ccccc23)cc1 0.377
COCCCn1c(-c2cccs2)nc2nc3ccccc3nc21 0.0602
CCOC(=O)c1cnc(COc2ccccc2Cl)[nH]c1=O 1.26
O=C(Nc1ccccc1)Nc1nc2ccccc2s1 0.018
C/C=C(\C)C(=O)N1CC2(CC(c3cccc(NC(=O)CCCCC)c3)=NO2)C[C@@H]1C(N)=O (stereo partly drawn) -0.00449
O=C(CCCN1C(=O)/C(=C/c2ccccc2)SC1=S)Nc1ccc(O)cc1 -0.0883
COc1cccc(NC(=O)c2ccc(S(=O)(=O)N(C)C)cc2)c1 1.09
O=C(NCc1cccnc1)Nc1ccccc1F 0.189
S=c1[nH]nc(-c2cccs2)n1/N=C/c1cccs1 8.64
COc1ccc(C(=O)C2CCCN(C(=O)c3cnsn3)C2)c(C)c1 (stereo not drawn) -0.0096
Cc1cc(Nc2ccc(Cl)cc2)nc(N2CCOCC2)n1 -1.05
Cc1csc(NC(=O)CSc2ccc(-c3ccc(F)cc3)nn2)n1 -4.45
COc1cccc(Nc2nc(N)c([N+](=O)[O-])c(NCc3ccco3)n2)c1 -0.0593
O=C(CCc1ccccc1)NNC(=O)c1ccc(Br)cc1 -1.74
COc1ccc(CCNC(=O)CSc2nc3[nH]ncc3c(=O)n2-c2cccc(C(F)(F)F)c2)cc1OC 1.1
Cc1cccc(-n2cnc(C(=O)NNC(=S)Nc3ccccc3)c2)n1 -1.44
Cc1cccc(N=Nc2c(C)[nH]n(-c3ccccc3)c2=O)c1 0.0317
Oc1ccc2ccccc2c1C=Nc1ccccc1 -0.244
O=C(NNC(=O)c1csc(-c2cccnc2)n1)Nc1ccc(Cl)cc1 -0.334
Cc1ccc(NC(=S)N/N=C2/CCCc3c(C)cc(C)cc32)cc1 0.076
COc1cc(C=O)ccc1Oc1nnnn1-c1ccccc1 -0.736
O=C(CCc1ccccc1)NCc1cccnc1 0.123
Cc1ccc(OCc2nc(C#N)c(N3CCCC3)o2)cc1 -0.743
O=C(NNS(=O)(=O)c1ccccc1)c1cnn(-c2ccc(Cl)cc2)c1C(F)(F)F 0.887
CCn1c(SCC(=O)N/N=C/c2ccncc2)nc2ccccc21 -0.7
Cc1c(C)c(C)c2[nH]c(=S)[nH]c2c1C 0.63
Cc1cc(NC(=O)CN2CCCC(C)C2)n(-c2nc3ccccc3s2)n1 (stereo not drawn) 0.312
C=CCn1c(=S)sc2c(=O)[nH]c(C)nc21 -0.647
Cc1cc(OCCCN2CCN(Cc3ccccc3)CC2)ccc1[N+](=O)[O-] -0.489
O=C(/C=C/Nc1ccc(S(=O)(=O)Nc2cnc3ccccc3n2)cc1)c1cccnc1 -0.253
CCOc1cccc(/C=N/NC(=S)NCCN2CCOCC2)c1O -0.223
CC(C)Cc1nnc(NC(=O)CCC(=O)Nc2ccc3cn[nH]c3c2)s1 0.683
COc1ccc(S(=O)(=O)Nc2cccnc2)c(Cl)c1Cl 0.54
CCC(C)N1C(=S)SC(C)(C)C1N(O)C(=O)NC1CCCCC1 (stereo not drawn) 0.793
O=C(N/N=C1\CCSC1)c1cc(Cl)ccc1O 0.11
COc1ccc(NS(=O)(=O)c2ccc(N3CCOCC3)c(NC(=O)c3ccccc3Br)c2)cc1 -1.53
Cc1csc(=Nc2ccccc2)n1CCO 0.00145
O=C1/C(=C/c2cccs2)SC(=S)N1C1CCS(=O)(=O)C1 (stereo not drawn) -0.225
COc1ccc(CC2(CO)CCN(Cc3cnn(C)c3)CC2)cc1 0.00537
O=C(NC1CC1)c1ccc2c(c1)NC(=O)c1ccccc1S2 -0.0671
CC(=O)Nc1nc(C)c(-c2csc(Nc3ccc(S(N)(=O)=O)cc3)n2)s1 0.404
COc1ccc(-c2nc(CS(=O)CC(=O)NCc3ccccn3)c(C)o2)cc1 (stereo not drawn) 1.46
O=C(COC(=O)CNC(=O)c1ccco1)Nc1ccc(F)cc1 0.652
Cc1cc(C(=O)N/N=C/c2ccc(N3CCOCC3)cc2)c(C)o1 -0.588
CC(C)(C)C(=O)NNC(=O)c1ccc(Oc2cc(Cl)cc(Cl)c2)o1 4.1
Cc1ccc(-c2n[nH]c(=S)n2/N=C/c2cc3c(cc2[N+](=O)[O-])OCO3)cc1 0.106
O=C(NCc1ccc(F)cc1)C1CCC(CNc2c(N3CCOCC3)c(=O)c2=O)CC1 (stereo not drawn) 1.21
Cc1ccccc1Nc1nnc(SCC(=O)c2cc3ccccc3o2)s1 -2.32
C#CCNC(=O)C1=C[C@@H](c2ccccc2)[C@H](CCCO)[C@@H](OCC)O1 0.698
Cc1occc1C(=O)NNC(=S)NCC(C)C -0.168
COc1ccc(CC(=O)NCC(=O)N/N=C/c2cc(Br)ccc2OC)cc1 -1.94
Cc1ccccc1NC(=S)Nc1cccc([N+](=O)[O-])c1 0.705
CCC(=O)N1c2ccccc2NC2=C(C(=O)CCC2)C1c1ccco1 (stereo not drawn) 1.12
CCN(CC)CCCN=Cc1c(O)n(-c2ccc(C)cc2)c(=O)c2ccccc12 -0.624
CN(c1ccccn1)c1ncnc2[nH]ncc12 0.0938
O=C(CC(c1ccccc1)c1cc(Cl)ccc1O)NCCN1CCOCC1 (stereo not drawn) -0.0272
